# Shown are actives, neighbours in structure and some others; about 7.9% of the full set was active somewhere.
# HT1080 IDH1KD tx – HT-1080 IDH1 knockdown cell toxicity (counter line); HT-1080 IDH1 knockdown viability, ATP luminescence, 48 h; Potency, µM (top dose mostly 46.1 µM), hits mostly cytotoxic; hit rate 2% among 360,000
#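 CellTiter-Glo luminescence after 48 h compound exposure at 37 degrees C of IDH1-knockdown HT-1080 cells in 5% FBS RPMI. %Activity scaled between DMSO wells and cell-free media wells, with curves fitted and assigned curve classes.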
# MCF10A rerep – induces DNA re-replication in MCF 10a normal breast cells. MCF 10A DNA re-replication, Hoechst nuclear intensity, 48 h. Potency, µM (series often up to 46.1 µM), hits mostly activators. hit rate 2.9% among 350,000; further: nearly all actives have a fitted effect of over 50% in size
# KB-V1 MDR tox – kills drug-selected multidrug resistant KB-V1 cells; KB-V1 MDR cells viability, CellTiter-Glo, 72 h; hit rate 3.4% among 400,000; Potency, µM (titrated, usually from 46.1 µM), actives largely listed as cytotoxic; AID 1347076; further: nearly all actives have a fitted effect of over 60% in size
#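 Luminescent ATP read-out (CellTiter-Glo, 10 min) measures survival of drug-selected KB-V1 MDR cells after 72 h, 37 degrees C compound exposure. Medium: phenol-red-free DMEM, 10% FBS. Values from fitted concentration-response curves.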
# HT1080-NT tox – kills 2HG-producing HT-1080-NT fibrosarcoma cells | HT-1080-NT fibrosarcoma viability, CellTiter-Glo ATP luminescence, 48 h | Potency, µM (highest dose often 46.1 µM), actives largely listed as cytotoxic | hit rate 1.6% among 360,000;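 further: NT is the 2HG producing partner of a matched IDH1 knockdown line; nearly all actives have a fitted effect of over 55% in size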
#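 Compounds were tested in concentration-response format on HT-1080-NT cells for 48 hours at 37 degrees C. Cell viability came from CellTiter-Glo luminescence; curves were classified by r2, response magnitude and activity.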
# KB-3-1 cytotox – KB-3-1 parental cell cytotoxicity | KB-3-1 viability, CellTiter-Glo ATP luminescence, 72 h | Potency, µM (titrated, usually from 46.1 µM), hits mostly cytotoxic | hit rate 1.4% among 400,000 | AID 1347075; further: nearly all actives have a fitted effect of over 60% in size
#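 Cytotoxicity measured as CellTiter-Glo luminescence after 72 h at 37 C. Compound titrations were pinned onto drug-naive KB-3-1 parental adenocarcinoma cells grown in DMEM with 10% FBS, and normalized data fitted to concentration-response curves.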
# SW480 rerep – inducers of DNA re-replication in SW480 colon cancer cells | SW480 DNA re-replication, Hoechst DNA content imaging, 48 h | Potency, µM (top dose mostly 46.1 µM), actives largely listed as activators | hit rate 1.8% among 340,000 | AID 624297; further: nearly all actives have a fitted effect of over 55% in size
#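 Cells (250 per well) received 23 nL compound or DMSO by pin tool and were kept 48 hr at 37 C, 5% CO2. Nuclei were then stained with Hoechst for 40 min and scanned for DNA content.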
# A number is an active result; . = inactive; ? = inconclusive; / = no result shown; ! = not active in a repeat; [ ] = another dose, or the depositor's remark. The call rests on the fitted dose curve; in most records, active means well fitted curve in the direction sought with a large enough effect; inconclusive means small, poorly fitted or top-dose-only effect, or another doubt; inactive means no such curve, though single readings can be large; an effect the other way counts as inactive or inconclusive.
SMILES,HT1080 IDH1KD tx,MCF10A rerep,KB-V1 MDR tox,HT1080-NT tox,KB-3-1 cytotox,SW480 rerep
COc1cc(C(=O)Nc2nc(C)c(Cc3ccc4c(c3)OCO4)s2)cc(OC)c1OC,4.61µM,2.59µM,1.46µM,4.11µM,.,5.8µM
O=CC(=O)c1ccc(F)cc1,/,/,.,/,.,/
CC(=O)Nc1cccc(NC(=O)c2ccco2)c1,.,.,.,.,.,.
CCC(O)(CC)C(=O)NN(C(=O)CCl)c1ccccc1,?,.,.,.,?,?
O=S(=O)(Cc1cc(Cl)nc(-c2ccncc2)n1)c1ccccc1,?,?,.,23.1µM,.,?
O=C(C[n+]1ccccc1Cl)c1ccccc1,/,/,.,/,.,/
CCN(CCNC(=O)C1CCN(Cc2nc(-c3ccc(Cl)cc3)oc2C)CC1)c1ccccc1,?,?,7.31µM,?,.,?
Cc1ccccc1C(OCC(O)CN1CCC(C(N)=O)CC1)c1ccccc1 (centres undefined),.,?,.,.,.,.
N=c1n(CC(=O)c2ccc(Br)s2)c2ccccc2n1Cc1ccccc1,.,?,?,.,.,?
CCOC(=O)C1=C(C2=CCCCC2)c2ccc(OC)cc2N(S(=O)(=O)C(F)(F)F)C1C(=O)OCC (centres undefined),.,16.4µM,.,.,.,10.3µM
O=C(CNC(=O)c1ccccc1Cl)N/N=C/c1ccc([N+](=O)[O-])s1,23.1µM,.,?,?,2.59µM,?
C=C(CN(C)C)C(=O)c1ccc(C)cc1C,5.8µM,2.9µM,?,?,?,5.8µM
COc1ccc(N2CCN(C(=O)C3CCC(Cn4c(=S)[nH]c5ccccc5c4=O)CC3)CC2)cc1 (centres undefined),.,.,2.9µM,.,18µM,?
CCCN(C)C[C@@H]1OCCCC[C@@H](C)Oc2ccc(NC(=O)c3ccccc3)cc2C(=O)N([C@H](C)CO)C[C@@H]1C,?,/,.,?,4.6µM,/
CC(=O)c1cccc(-c2ccnc3c2CC(C(=O)Nc2cccc(OC(F)(F)F)c2)O3)c1 (centres undefined),16µM,/,.,?,.,/
Cc1ccc(C(=O)NC2(C(F)(F)F)N=C(c3ccccc3)N(C3CCCCC3)C2=O)cc1 (centres undefined),/,/,.,/,.,/
COc1ccc(CCN2CCC(Nc3nc4ccccc4n3Cc3ccc(F)cc3)CC2)cc1,8.2µM,4.61µM,20.6µM,14.6µM,?,3.66µM!
Cc1ccc(CSCCNC(=O)C2CCN(S(=O)(=O)Cc3ccccc3)CC2)cc1,/,/,.,/,.,/
COc1ccccc1NC(=O)c1cc(C(=O)Nc2ccccc2OC)n(C)n1,.,.,?,.,.,?
Cc1cc2c(cc1C)C(=O)CCC2,.,/,.,.,.,/
COc1ccc(OC)c(NS(=O)(=O)c2ccc(Cl)s2)c1,?,?,16µM,?,?,?
CCCNC(=O)C1CCN(S(=O)(=O)c2c(C)noc2/C=C\c2ccc(OC)cc2)CC1,.,.,.,.,.,.
COc1ccc(-c2cc(C)no2)cc1S(=O)(=O)N1CCCN(Cc2ccccc2Cl)C1,?,.,.,.,?,.
CCOc1cc(/C=C2\C(=N)N3N=C(S(C)(=O)=O)SC3=NC2=O)ccc1OCCOc1cccc(OC)c1,.,23.1µM,.,?,.,.
CC(C)CNC(=O)c1c(N)n(/N=C/c2ccccn2)c2nc3ccccc3nc12,.,18.4µM,.,.,.,?
SMILES,HT1080 IDH1KD tx,MCF10A rerep,KB-V1 MDR tox,HT1080-NT tox,KB-3-1 cytotox,SW480 rerep
COc1ccccc1NC(=O)/C(=C\c1cccnc1)NC(=O)c1ccc(C)cc1,.,.,.,.,.,.
COc1cccc2c1C(CO)N1C(C#N)C3CC(C(=O)O)C(C1C2)N3C (centres undefined),?,.,0.21µM,.,0.026µM,0.92µM
COc1ccc(/C=C2\CCC(C3CCCC3)C2=O)cc1Cn1cccn1 (centres undefined),.,.,23µM,.,.,.
Cc1cc(=O)n(C(C)(C)C)c(=O)n1Cc1ccccc1,.,.,.,.,.,.
CC(NC(=O)c1ccc(S(=O)(=O)N(C)C)cc1)c1ccc(-n2ccnc2)cc1 (centres undefined),.,.,?,.,.,.
CCn1c(SCC(=O)Nc2ccc3c(c2)c2ccccc2n3CC)nnc1-c1ccco1,.,.,.,?,.,.
Cc1ccccc1CN(C)CCc1ccccn1,.,0.65µM,.,.,.,.
CCc1ccc2c(c1)C1(C(=O)N2)N2CCCC2C(C(=O)c2ccc3ccccc3c2)C12C(=O)Nc1ccccc12 (centres undefined),20.6µM,?,?,18.4µM,?,?
CC(C)(C)c1ccc(OCCCNC2CCCC2)cc1,?,16.4µM,?,?,?,?
CCn1cc(CNC(=O)c2cc(-c3ccc(C)cc3)nc3ccc(Br)cc23)c(C)n1,/,/,.,/,.,/
Cc1cccc2c(=O)cc(CSc3ccccc3NC(=O)C(C)(C)C)[nH]c12,/,/,.,/,.,/
CCC(Sc1ncnc2sc3c(c12)CCCC3)C(=O)OC(C)C (centres undefined),/,/,.,/,.,/
CC(C)C1Cc2c(sc(NC(=S)NC(=O)c3ccccc3)c2C#N)CO1 (centres undefined),.,.,.,.,.,.
CCCCCCCNC(=O)c1ccc(N2CCC3(CC2)OCCO3)c([N+](=O)[O-])c1,.,.,9.2µM,.,.,.
Cc1oc(-c2ccc(Cl)cc2)nc1CN1CCC(C(=O)NCCCN2CCOCC2)CC1,?,.,.,22µM,.,?
N#Cc1cnn(-c2nc(SCc3ccccc3)nc3sc4c(c23)CCCC4)c1N,.,.,21µM,.,.,.
COc1cccc(-c2cnc3c(NC=O)cc(-c4cccc(NC(C)=O)c4)cn23)c1,?,/,?,?,.,/
O=C1c2cccc3c(N4CCCCC4)ccc(c23)C(=O)N1c1ccccn1,.,.,.,.,.,.
CCSc1nnc(NC(=O)c2nc(S(=O)(=O)Cc3ccc(F)cc3)ncc2Cl)s1,?,.,.,?,?,?
COCCNC(=O)c1ccc(-c2ccc(OC)cc2C)c2ccoc12,.,/,.,.,.,/
O=C(N/N=C/c1ccc([N+](=O)[O-])cc1)c1ccc(COc2ccccc2-c2ccccc2)cc1,.,.,16µM,.,?,.
COc1ccccc1-c1cc(C(F)(F)F)nc(S(=O)(=O)CCCC(=O)N2CCOCC2)n1,16µM,3.3µM,?,16µM,16µM,?
